The values below come from PubChem BioAssay (NCATS).

Values joined by “and” are separate entries in the source; they are usually repeats but may differ in a detail not shown here. Equal entries are not always repeated. Records with an inconclusive call do not appear. Active and inactive are the calls of the source. Unless noted, calls follow the shape of the dose curve; as a rule, active = well fitted curve in the direction sought with a large enough effect; inconclusive = small, poorly fitted or top-dose-only effect, or another doubt; inactive = no such curve, though single readings can be large; an effect the other way counts as inactive or inconclusive.

For assay [1], the target named is Cytochrome P450 2D6 (Homo sapiens) (UniProt P10635). Kind of assay: Cytochrome P450 family 2 subfamily D member 6 (CYP2D6) small molecule antagonists: luciferase biochemical (cell-free) qHTS assay (AID 1645840; active = well fitted curve in the direction sought with a large enough effect in the repeat runs; an effect the other way counts as inactive or inconclusive; also: nearly all actives have a fitted effect of over 55% in size). To be noted: P450-Glo CYP2D6 enzyme, luciferin luminescence, 1 h; series mostly up to 57.4 µM. The method, boiled down:
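P450-Glo CYP2D6 system: proluciferin substrate converted by enzyme to luciferin, read by luminescence proportional to activity. Enzyme-substrate mix with compound 10 min at room temperature, then NADPH regeneration 1 h before detection reagent.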
Background: Quantitative high-throughput screening tests each substance at several concentrations.

The target of assay [2] is Cytochrome P450 2C9 (Homo sapiens) (UniProt P11712). Kind of assay: Cytochrome P450 family 2 subfamily C member 9 (CYP2C9) small molecule antagonists: luciferase biochemical (cell-free) qHTS assay (AID 1645842; active = well fitted curve in the direction sought with a large enough effect in the repeat runs; an effect the other way counts as inactive or inconclusive; also: nearly all actives have a fitted effect of over 55% in size). To be noted: P450-Glo CYP2C9 enzyme assay, luciferin luminescence; series mostly up to 57.4 µM. The method, boiled down:
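P450-Glo CYP2C9 system: proluciferin substrate with enzyme in mix containing 0.4% BSA, 10 min at room temperature, then NADPH regeneration solution added and incubated 1 h at 37C. Detection reagent stopped reaction; luminescence read after 20 min as RLU.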

Assay [3] in a line: Primary qHTS for inhibitors of nuclear receptor binding SET domain protein 2 (NSD2) in an isogenic RCH-ACV NSD2 p.E1099K mutant (9B) (AID 1645876). Also: nearly all actives have a fitted effect of over 70% in size. To be noted: RCH-ACV NSD2 E1099K (9B) viability, CellTiter-Glo, 72 h; series mostly up to 44.9 µM.
Assay [4] can be described thus: Primary qHTS for inhibitors of nuclear receptor binding SET domain protein 2 (NSD2) in an RCH-ACV wild type WT cells (2C) (AID 1645877). Also: nearly all actives have a fitted effect of over 70% in size. As to conditions: RCH-ACV (leukaemia line) NSD2 WT (2C) viability, CellTiter-Glo, 72 h; series mostly up to 44.9 µM.
Potency is read from the fitted curve at half-maximal effect.

Sequence of Cytochrome P450 2D6 (Homo sapiens) (P10635 whole entry, looked up): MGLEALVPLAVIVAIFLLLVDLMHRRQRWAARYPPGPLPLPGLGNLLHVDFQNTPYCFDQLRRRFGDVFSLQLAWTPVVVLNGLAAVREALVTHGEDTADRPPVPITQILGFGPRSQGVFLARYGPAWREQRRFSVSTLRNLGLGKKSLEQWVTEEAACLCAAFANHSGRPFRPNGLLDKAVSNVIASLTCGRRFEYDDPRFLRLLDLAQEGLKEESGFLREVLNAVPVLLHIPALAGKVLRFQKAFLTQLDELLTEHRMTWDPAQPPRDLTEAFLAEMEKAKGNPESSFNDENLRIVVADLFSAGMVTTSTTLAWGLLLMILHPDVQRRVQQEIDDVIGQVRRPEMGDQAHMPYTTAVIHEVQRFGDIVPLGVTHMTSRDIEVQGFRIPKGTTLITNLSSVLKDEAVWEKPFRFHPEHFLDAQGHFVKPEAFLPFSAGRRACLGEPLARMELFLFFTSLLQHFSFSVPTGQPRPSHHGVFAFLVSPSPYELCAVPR
Sequence of Cytochrome P450 2C9 (Homo sapiens) (P11712 whole entry, looked up): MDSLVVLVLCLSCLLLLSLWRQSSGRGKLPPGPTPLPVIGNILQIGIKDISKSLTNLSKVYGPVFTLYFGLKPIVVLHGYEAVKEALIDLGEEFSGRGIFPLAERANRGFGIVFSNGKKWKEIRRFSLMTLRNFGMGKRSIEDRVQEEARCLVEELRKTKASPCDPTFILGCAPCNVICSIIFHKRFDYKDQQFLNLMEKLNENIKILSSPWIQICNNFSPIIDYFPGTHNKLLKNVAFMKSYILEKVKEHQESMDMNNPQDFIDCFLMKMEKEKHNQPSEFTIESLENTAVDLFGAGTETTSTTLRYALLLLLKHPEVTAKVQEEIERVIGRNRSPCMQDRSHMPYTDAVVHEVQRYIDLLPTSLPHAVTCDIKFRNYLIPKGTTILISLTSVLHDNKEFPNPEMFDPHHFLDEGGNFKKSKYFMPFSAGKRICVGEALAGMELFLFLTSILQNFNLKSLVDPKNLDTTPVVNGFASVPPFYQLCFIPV

With `Cn1ncc(Cl)c1-c1cc(C(=O)NC(CN)Cc2ccc(F)c(F)c2)oc1Cl` (stereo unspecified), the Potency in assay [1] was 12 µM (active) and 13.5 µM (active); in assay [2] it was 8.49 µM (active); in assay [3], 728 nM (active) and 833 nM (active); in assay [4] it was 817 nM (active) and 742 nM (active).
Regarding `COc1cc2nc(C3CC3)nc(N3CCN(c4ccccc4OC)CC3)c2cc1OC`, the Potency was 21.3 µM (active) in assay [1], 13.5 µM (active) in assay [2], 16.3 µM (active) in assay [3] and 12.9 µM (active) in assay [4].
For `Cc1csc(N(C(=O)CSc2ccc(-c3ccccc3)nn2)C2CC2)n1`, in that order: “inactive”, 10.7 µM (active), “inactive” and “inactive”.
`CCOc1ccc(S(=O)(=O)N2CCCCCC2)c2ccccc12`: the Potency entry in assay [1], in assay [3] and in assay [4] was “inactive” each time. The Potency in assay [2] is 7.56 µM (active).
`O=C(Nc1ccc(C(O)(C(F)(F)F)C(F)(F)F)cc1)c1ccc(C(F)(F)F)cc1`: the Potency in assay [1] is 19 µM (active); in assay [2], 10.7 µM (active); in assay [3], 5.78 µM (active); in assay [4], 5.78 µM (active).
On to `CCC(C)CNCC(=O)N1CCC2SC=CC2C1COc1cccc(C)c1` (stereo unspecified), for which the Potency is 0.0756 µM (active) in assay [1], 12 µM (active) in assay [2], 23 µM (active) in assay [3] and 18.3 µM (active) in assay [4].
For `CCCN1CCC=C(c2cc(-c3ccc(C)cc3)no2)C1`, in that order: 2.68 µM (active), “inactive”, “inactive” and “inactive”.
For the molecule `COc1ccc(NC(=O)c2ccc(-c3ccc(-c4nnc(C)o4)cc3C)cc2)cc1N1CCN(C)CC1`, the Potency in assay [1] is 30.1 µM (active); in assay [2], 19 µM (active); in assay [3] it was 20.5 µM (active); in assay [4], 10.3 µM (active).
With `COc1ccccc1N1CCN(c2ncnc3n[nH]c(Br)c23)CC1`, in assay [1], the Potency entry is “inactive”. Besides, the Potency was 7.56 µM (active) in assay [2], 23 µM (active) in assay [3] and 16.3 µM (active) in assay [4].
Regarding `O=C(Nc1cccnc1)c1cc(-c2ccnc(F)c2)ccc1OCc1ccccc1`, the Potency result in assay [1], in assay [3] and in assay [4] was “inactive” in each case. Moreover, the Potency in assay [2] was 1.51 µM (active).
For the molecule `Cc1csc2c(N[C@@H](C)CN3CCN(S(=O)(=O)c4ccc(Cl)c(Cl)c4)CC3)ncnc12`, the Potency is 0.425 µM (active) in assay [1], 6.01 µM (active) in assay [2], 2.9 µM (active) in assay [3] and 8.17 µM (active) in assay [4].
Take `CCCC(Nc1nc(-c2ccc(NC(=O)NCC)c(OC)c2)ncc1C)c1cccnc1` (stereo unspecified): the Potency in assay [1] is 5.35 µM (active); in assay [2] it was 0.239 µM (active); in assay [3], 0.183 µM (active); in assay [4], 0.115 µM (active).
For the molecule `Fc1ccc(-c2nc(C3CCNCC3)sc2-c2ccnc(NC3CC3)n2)cc1`, the Potency was 6.01 µM (active) in assay [1], 16.9 µM (active) in assay [2], 8.17 µM (active) in assay [3] and 6.49 µM (active) in assay [4].
In the case of `COc1ccc(-c2cnc3c(-c4cccc5ncccc45)cnn3c2)cc1`, the Potency result in assay [1], in assay [3] and in assay [4] was “inactive” each time. Besides, in assay [2], the Potency was 12 µM (active).
With `CCC1C(=O)N(C)c2cnc(Nc3ccc(C(=O)NC4CCN(C)CC4)cc3OC)nc2N1C1CCCC1` (stereo unspecified), the Potency result in assay [1] is “inactive”. The figures for the Potency in assay [2], in assay [3] and in assay [4] were 2.13 µM (active), 0.0073 µM (active) and 0.0082 µM (active), respectively.
Consider `c1cc(NCCc2c[nH]c3ccccc23)cc(Nc2ccncc2)c1`, for which the Potency is 0.477 µM (active) in assay [1], 0.674 µM (active) in assay [2], 7.28 µM (active) in assay [3] and 3.25 µM (active) in assay [4].
As for `OC(c1ccc(-c2ccc(CN3CCN(Cc4ccncc4)CC3)cc2)c(F)c1)(C(F)(F)F)C(F)(F)F`, the Potency was 3.38 µM (active) in assay [1] and 1.34 µM (active) in assay [2]. In addition, the Potency result in assay [3] and in assay [4] was “inactive” throughout.
On to `COc1cc(NC(=O)c2cc(C3CC3)on2)c(OC)cc1Cl`, for which the Potency is 2.39 µM (active) in assay [1] and 10.7 µM (active) in assay [2]. The Potency entry in assay [3] and in assay [4] was “inactive” each time.
In the case of `Cc1nc(C#Cc2ccnc(Cl)c2)c(C)n1-c1ccc(OC(F)(F)F)cc1`, the Potency was 10.7 µM (active) in assay [1], 8.49 µM (active) in assay [2], 18.3 µM (active) in assay [3] and 10.3 µM (active) in assay [4].
For `C[C@@H](N[C@H]1CCCC[C@@H]1NC(=O)c1ccc(Cl)cc1)c1cccc2ccccc12`, in that order: 0.756 µM (active), 12 µM (active), 14.5 µM (active) and 9.16 µM (active).
For `N#Cc1ccc(COC[C@H]2O[C@@H](n3c(NCc4ccc(Cl)c(Cl)c4)nc4c(N)ncnc43)[C@H](O)[C@@H]2O)cc1`, in that order: 10.7 µM (active), 10.7 µM (active), 14.8 µM (active) and 9.34 µM (active).
For `CC(C)n1nc(C#Cc2ccccc2)c2c(N)ncnc21`, in that order: 19 µM (active), 0.601 µM (active), 1.83 µM (active) and 3.25 µM (active).
As for `O=C(Nc1nnc(-c2ccc3c(c2)OCCO3)o1)C1CCCCC1`, the Potency entry in assay [1], in assay [2], in assay [3] and in assay [4] was “inactive” in each case.
For `CN1CCC(c2cn(C)c3ccc(OS(=O)(=O)c4c(F)cccc4F)cc23)CC1`, the Potency in assay [1] is 12 µM (active); in assay [2], 9.52 µM (active); in assay [3], 18.3 µM (active); in assay [4], 23 µM (active).
